{
  "source": "PubChem BioAssay (NCATS)",
  "note": "Inconclusive results are not listed. Active and inactive are the calls of the source. Calls come from the whole dose curve; as a rule, active = well fitted activation curve with a large enough effect; inconclusive = small, poorly fitted or top-dose-only effect; inactive = no such curve, though single readings can be large or run the other way.",
  "data": [
    {"test": "qHTS for Activators of Parkin Expression: LOPAC Validation Assay (FLuc Reporter) (AID 720573)", "conditions": "Cell line, PRKN promoter firefly luciferase reporter, vehicle wells = 0, positive control = 100%; series mostly up to 46.1 µM", "source_text": "Parkin is an E3 ubiquitin ligase localized in the cytosol of cells expressed in many tissues, including brain, skeletal muscle, heart and liver tissues. One hour after stress induction by mitochondrial uncouplers (which mimic mitochondria damage by decreasing the mitochondrial inner membrane electrochemical gradient that is used to produce ATP), Parkin translocates from the cytosol to mitochondria in many cultured cell types, including neurons and HeLa cells. Administration of other mitochondrial poisons, such as Paraquat and azide in cells lacking mitochondrial DNA (mtDNA), induces Parkin translocation to mitochondria. […] It was proposed that Parkin (together with Pink1) mediates a mitochondrial quality control pathway to maintain organelle population fidelity by removing damaged mitochondria. Understanding the normal physiologic role of Parkin (and Pink1) may uncover novel treatment strategies for sporadic Parkinson's disease patients with mutation in these genes.\nA cell based qHTS in 1536 well format was developed assess modulation of Parkin expression using a neuronal cell line that stably expresses a stably expresses a luminescent coincidence reporter (FLuc and NLuc reporters) behind the Parkin promoter. The LOPAC library is used to validate the assay for quantitative high-throughput screening. The data herein reports the signal from the FLuc reporter. An increase in this signal = activation of Parkin expression. For this assay , a positive control normalized signal increase corresponding to a high quality qHTS curve class in both luminescent channels is the desired outcome for this assay.\nNIH Chemical Genomics Center [NCGC]\nNIH Molecular Libraries Probe Centers Network [MLPCN]\nAssay Submitter (PI): Richard Youle, National Institute of Neurological Disorders and Strokes (NINDS), NIH\n[1] Narendra, D., et al., Parkin is recruited selectively to impaired mitochondria and promotes their autophagy. J Cell Biol, 2008. 183(5): p. 795-803.\n[2] Suen, D.F., et al., Parkin overexpression selects against a deleterious mtDNA mutation in heteroplasmic cybrid cells. Proc Natl Acad Sci U S A, 2010. […] 11835-40.\n[3] Cheng K, Inglese J. A coincedence reporter-gene system for high-throughput screening. Nat Methods. 2012: 9(10);937\nFive microliters (1,500 cells/well) of the Parkin coincidence reporter cells were seeded to 1536 well assay plates (Greiner Catalog # 789173-F) and incubated at 37 C, 5% CO2 for 24 hours. Compounds (23 nL) were pinned using the Kalypsys robotic system equipped with 1536 pin head adaptor in 7-point dose response. The assay plates were incubated for additional 24 hr at 37 C, 5% CO2 followed by a volume reduction in each well to 2 uL using an automated plate washer/aspirator. Following the volume reduction,2 uL of FLuc detection reagent and plates were incubated for 10 minutes at room temperature. The FLuc luminescence signal was obtained using the PerkinElmer ViewLux plate imager and then 2 uL of NanoLuc detection reagent was added to the plates. After another 10 minute incubation, NanoLuc signal was obtained using the PerkinElmer ViewLux plate imager as before. Data from each channel was normalized to DMSO (neutral control) and the positive control compounds (100%).", "values": [
      {"smiles": "CNCCC=C1c2ccccc2CCc2ccccc21", "outcome": "inactive"},
      {"smiles": "O=C(O)c1cc2cc(Cc3cccnc3)ccc2o1", "outcome": "inactive"},
      {"smiles": "N[C@H](CO)C(=O)O", "outcome": "inactive"},
      {"smiles": "C[N+]1(CCCCC[N+]2(C)CCCC2)CCCC1", "outcome": "inactive"},
      {"smiles": "COc1cc(NS(C)(=O)=O)ccc1Nc1c2ccccc2nc2ccccc12", "outcome": "inactive"},
      {"smiles": "CC(C)C[C@H]1C(=O)N2CCC[C@H]2[C@]2(O)O[C@](NC(=O)[C@@H]3C=C4c5cccc6[nH]c(Br)c(c56)C[C@H]4N(C)C3)(C(C)C)C(=O)N12", "outcome": "inactive"},
      {"smiles": "CC(C)COC(=O)OCN1C(=O)CN(CCN2CC(=O)N(COC(=O)OCC(C)C)C(=O)C2)CC1=O", "outcome": "inactive"},
      {"smiles": "CNCCC(Oc1ccccc1C)c1ccccc1", "note": "(stereo not drawn)", "outcome": "inactive"},
      {"smiles": "CC1(C)CCC(NC(=O)[C@@H](N)CCC(=O)O)CC1", "outcome": "inactive"},
      {"smiles": "COC(=O)[C@H]1[C@H]2C[C@H]3c4[nH]c5ccccc5c4CCN3C[C@H]2CC[C@@H]1O", "outcome": "inactive"},
      {"smiles": "CCCC1O[C@@H]2C[C@H]3[C@@H]4CCC5=CC(=O)C=C[C@]5(C)[C@H]4[C@@H](O)C[C@]3(C)[C@]2(C(=O)CO)O1", "note": "(stereo partly drawn)", "outcome": "inactive"},
      {"smiles": "Nc1cc(Cl)c(NC2=NCCN2)c(Cl)c1", "outcome": "inactive"},
      {"smiles": "CC(CCc1ccccc1)NCC(O)c1ccc(O)c(C(N)=O)c1", "note": "(stereo not drawn)", "outcome": "inactive"},
      {"smiles": "CC(=O)O[C@H]1C[C@@H]2CC[C@@H]3[C@H](CC[C@@]4(C)[C@H]3C[C@H]([N+]3(C)CCCCC3)[C@@H]4OC(C)=O)[C@@]2(C)C[C@@H]1[N+]1(C)CCCCC1", "outcome": "inactive"},
      {"smiles": "COc1cc2c(cc1O)CC[C@@H]1[C@@H]2CC[C@]2(C)[C@@H](O)CC[C@@H]12", "outcome": "inactive"},
      {"smiles": "CCC(NC(C)C)C(O)c1ccc(O)c(O)c1", "note": "(stereo not drawn)", "outcome": "inactive"},
      {"smiles": "C[C@@H]1C(=O)NC2=Nc3cccc(Cl)c3CN21", "outcome": "inactive"},
      {"smiles": "CN1C2CCC1CC(OC(=O)c1c[nH]c3ccccc13)C2", "note": "(stereo not drawn)", "outcome": "inactive"},
      {"smiles": "C[C@]12CC[C@@H]3c4ccc(O)cc4CC[C@H]3[C@@H]1CC[C@@H]2O", "outcome": "inactive"},
      {"smiles": "Oc1ccc(O)cc1", "outcome": "inactive"},
      {"smiles": "N[C@@H](Cc1cnc[nH]1)C(=O)O", "outcome": "inactive"},
      {"smiles": "O=C1CCC(c2ccc(-n3ccnc3)cc2)=NN1", "outcome": "inactive"},
      {"smiles": "C1CCc2nnnn2CC1", "outcome": "inactive"}
    ]}
  ]
}
